The source of these data is ChEMBL document CHEMBL2218924, “A broad activity screen in support of a chemogenomic map for kinase signalling research and drug discovery” (Biochem J, 2013).

Test [1] concerns the target T1, Ephrin type-A receptor 3 (Homo sapiens) (UniProt P29320).
T1 sequence (whole entry): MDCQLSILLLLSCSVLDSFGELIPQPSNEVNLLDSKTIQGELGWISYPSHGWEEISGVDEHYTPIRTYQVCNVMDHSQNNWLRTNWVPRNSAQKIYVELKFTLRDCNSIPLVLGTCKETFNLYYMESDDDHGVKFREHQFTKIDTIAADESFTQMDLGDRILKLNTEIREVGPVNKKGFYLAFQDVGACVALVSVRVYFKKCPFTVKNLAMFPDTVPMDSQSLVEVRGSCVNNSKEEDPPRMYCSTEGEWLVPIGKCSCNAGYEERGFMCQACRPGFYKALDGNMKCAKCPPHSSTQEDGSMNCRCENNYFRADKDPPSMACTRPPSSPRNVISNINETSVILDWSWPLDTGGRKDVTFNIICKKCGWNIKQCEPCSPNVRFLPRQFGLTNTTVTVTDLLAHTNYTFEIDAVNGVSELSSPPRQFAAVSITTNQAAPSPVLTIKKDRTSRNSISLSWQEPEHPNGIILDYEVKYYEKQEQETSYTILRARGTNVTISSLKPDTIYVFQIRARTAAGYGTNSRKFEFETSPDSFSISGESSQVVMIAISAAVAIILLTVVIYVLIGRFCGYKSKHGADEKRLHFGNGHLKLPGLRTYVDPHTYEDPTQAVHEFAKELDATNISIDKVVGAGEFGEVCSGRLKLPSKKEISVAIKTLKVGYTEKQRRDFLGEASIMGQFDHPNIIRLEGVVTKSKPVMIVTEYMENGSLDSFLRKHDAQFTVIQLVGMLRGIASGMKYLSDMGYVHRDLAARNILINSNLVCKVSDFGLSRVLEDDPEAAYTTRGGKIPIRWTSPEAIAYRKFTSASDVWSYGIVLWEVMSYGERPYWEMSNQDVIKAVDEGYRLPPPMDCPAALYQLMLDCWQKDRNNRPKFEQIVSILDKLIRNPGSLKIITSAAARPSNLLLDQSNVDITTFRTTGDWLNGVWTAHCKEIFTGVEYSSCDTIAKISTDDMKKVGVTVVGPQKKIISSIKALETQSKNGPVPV
Conditions: at 10 µM.

Test [2] concerns the target Ephrin type-A receptor 4 (Homo sapiens) (UniProt P54764). Conditions: at 1 µM.
The target is the same in test [3]. Conditions: at 10 µM.
Test [4] deals with Ephrin type-A receptor 5 (Homo sapiens) (UniProt P54756). Conditions: at 1 µM.
Sequence of Ephrin type-A receptor 5 (Homo sapiens) (P54756 whole entry): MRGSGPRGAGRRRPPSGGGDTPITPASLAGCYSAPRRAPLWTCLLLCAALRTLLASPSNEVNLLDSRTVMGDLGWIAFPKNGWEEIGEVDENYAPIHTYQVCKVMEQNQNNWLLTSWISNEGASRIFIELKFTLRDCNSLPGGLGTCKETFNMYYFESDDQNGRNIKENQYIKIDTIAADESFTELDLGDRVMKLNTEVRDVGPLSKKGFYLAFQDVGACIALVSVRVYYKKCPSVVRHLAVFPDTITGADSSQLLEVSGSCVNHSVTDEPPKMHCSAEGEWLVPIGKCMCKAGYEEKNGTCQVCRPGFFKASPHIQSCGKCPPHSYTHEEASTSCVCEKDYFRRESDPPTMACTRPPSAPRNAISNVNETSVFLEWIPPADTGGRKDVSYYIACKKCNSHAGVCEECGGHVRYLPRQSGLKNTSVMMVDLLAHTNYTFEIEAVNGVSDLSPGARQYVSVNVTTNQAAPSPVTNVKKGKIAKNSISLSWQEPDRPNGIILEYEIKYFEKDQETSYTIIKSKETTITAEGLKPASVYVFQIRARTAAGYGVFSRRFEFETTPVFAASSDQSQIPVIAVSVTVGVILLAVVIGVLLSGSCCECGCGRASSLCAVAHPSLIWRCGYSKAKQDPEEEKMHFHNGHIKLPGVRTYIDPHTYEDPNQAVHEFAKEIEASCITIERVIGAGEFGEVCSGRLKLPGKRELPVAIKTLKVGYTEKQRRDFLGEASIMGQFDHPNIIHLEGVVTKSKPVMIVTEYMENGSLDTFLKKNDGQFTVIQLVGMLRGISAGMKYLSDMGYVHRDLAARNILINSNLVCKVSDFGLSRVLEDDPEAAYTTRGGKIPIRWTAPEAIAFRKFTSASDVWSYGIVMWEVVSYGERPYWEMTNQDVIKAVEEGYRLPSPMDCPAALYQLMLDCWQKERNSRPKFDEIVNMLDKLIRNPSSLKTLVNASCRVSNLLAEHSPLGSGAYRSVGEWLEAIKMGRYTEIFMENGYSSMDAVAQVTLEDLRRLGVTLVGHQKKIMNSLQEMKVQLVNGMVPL
For test [5] the target is unchanged. Conditions: at 10 µM.
Test [6] concerns the target Ephrin type-A receptor 7 (Homo sapiens) (UniProt Q15375). To be noted: at 1 µM.
For test [7] the target is unchanged. Conditions: at 10 µM.
Test [8] has as its target T2, Ephrin type-A receptor 8 (Homo sapiens) (UniProt P29322).
T2 sequence (whole entry): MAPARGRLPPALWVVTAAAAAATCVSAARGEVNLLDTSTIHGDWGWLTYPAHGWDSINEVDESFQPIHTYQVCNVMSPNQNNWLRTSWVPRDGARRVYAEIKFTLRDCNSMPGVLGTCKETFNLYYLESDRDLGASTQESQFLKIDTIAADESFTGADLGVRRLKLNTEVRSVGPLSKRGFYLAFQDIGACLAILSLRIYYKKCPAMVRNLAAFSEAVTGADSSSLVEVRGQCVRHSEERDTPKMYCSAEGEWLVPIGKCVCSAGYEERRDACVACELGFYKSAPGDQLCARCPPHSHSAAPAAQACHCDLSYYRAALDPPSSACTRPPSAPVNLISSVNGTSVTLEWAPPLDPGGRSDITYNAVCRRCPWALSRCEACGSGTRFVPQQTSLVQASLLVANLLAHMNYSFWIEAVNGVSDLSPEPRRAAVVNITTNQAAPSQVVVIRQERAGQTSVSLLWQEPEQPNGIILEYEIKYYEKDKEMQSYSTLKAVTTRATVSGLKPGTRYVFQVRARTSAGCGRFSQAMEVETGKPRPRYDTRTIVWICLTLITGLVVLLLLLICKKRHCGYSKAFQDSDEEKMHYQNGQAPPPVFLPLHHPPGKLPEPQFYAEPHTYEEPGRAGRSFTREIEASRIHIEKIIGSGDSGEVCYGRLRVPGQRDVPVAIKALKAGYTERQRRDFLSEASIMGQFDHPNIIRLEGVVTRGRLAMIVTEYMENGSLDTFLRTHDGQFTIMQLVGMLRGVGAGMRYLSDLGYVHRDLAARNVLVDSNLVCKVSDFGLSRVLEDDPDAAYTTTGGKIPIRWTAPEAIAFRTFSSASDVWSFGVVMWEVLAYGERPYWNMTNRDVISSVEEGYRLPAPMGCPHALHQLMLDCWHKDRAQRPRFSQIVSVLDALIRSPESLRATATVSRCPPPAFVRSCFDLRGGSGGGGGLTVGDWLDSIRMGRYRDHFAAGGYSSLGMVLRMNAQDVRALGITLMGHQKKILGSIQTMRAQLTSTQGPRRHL
Conditions: at 1 µM.

For test [9], the target named is T2, Ephrin type-A receptor 8 (Homo sapiens). Conditions: at 10 µM.
Test [10] deals with T3, Ephrin type-B receptor 1 (Homo sapiens) (UniProt P54762).
T3 sequence (whole entry): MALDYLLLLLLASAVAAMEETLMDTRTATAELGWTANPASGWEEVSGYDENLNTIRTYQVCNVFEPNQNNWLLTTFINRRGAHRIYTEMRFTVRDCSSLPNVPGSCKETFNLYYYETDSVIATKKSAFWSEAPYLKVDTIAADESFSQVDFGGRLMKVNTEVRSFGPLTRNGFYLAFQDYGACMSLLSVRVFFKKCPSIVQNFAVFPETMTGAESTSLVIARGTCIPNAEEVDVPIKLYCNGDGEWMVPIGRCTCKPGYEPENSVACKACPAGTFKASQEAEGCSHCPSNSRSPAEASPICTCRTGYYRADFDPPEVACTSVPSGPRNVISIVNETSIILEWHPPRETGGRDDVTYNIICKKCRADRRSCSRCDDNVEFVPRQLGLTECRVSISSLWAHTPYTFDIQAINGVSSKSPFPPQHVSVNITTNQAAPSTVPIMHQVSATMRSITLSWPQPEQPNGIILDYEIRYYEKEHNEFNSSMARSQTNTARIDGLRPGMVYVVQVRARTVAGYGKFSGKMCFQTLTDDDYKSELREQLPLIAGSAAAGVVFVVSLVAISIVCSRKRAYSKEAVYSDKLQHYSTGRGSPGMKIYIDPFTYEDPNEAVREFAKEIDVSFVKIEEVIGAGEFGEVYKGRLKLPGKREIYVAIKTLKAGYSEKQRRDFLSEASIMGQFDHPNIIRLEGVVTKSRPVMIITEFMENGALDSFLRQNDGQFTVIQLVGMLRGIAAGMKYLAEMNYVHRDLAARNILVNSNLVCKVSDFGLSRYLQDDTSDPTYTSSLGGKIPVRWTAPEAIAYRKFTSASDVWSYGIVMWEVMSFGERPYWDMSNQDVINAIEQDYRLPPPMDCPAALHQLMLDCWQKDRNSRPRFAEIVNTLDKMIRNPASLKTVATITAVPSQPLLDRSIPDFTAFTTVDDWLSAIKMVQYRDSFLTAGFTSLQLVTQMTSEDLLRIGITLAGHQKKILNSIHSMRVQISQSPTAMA
To be noted: at 1 µM.

Structures are written as SMILES.

As a reminder, the residual activity is the signal under treatment as a percentage of the control signal.

Sequence of Ephrin type-A receptor 7 (Homo sapiens) (Q15375 28-998 limits assumed): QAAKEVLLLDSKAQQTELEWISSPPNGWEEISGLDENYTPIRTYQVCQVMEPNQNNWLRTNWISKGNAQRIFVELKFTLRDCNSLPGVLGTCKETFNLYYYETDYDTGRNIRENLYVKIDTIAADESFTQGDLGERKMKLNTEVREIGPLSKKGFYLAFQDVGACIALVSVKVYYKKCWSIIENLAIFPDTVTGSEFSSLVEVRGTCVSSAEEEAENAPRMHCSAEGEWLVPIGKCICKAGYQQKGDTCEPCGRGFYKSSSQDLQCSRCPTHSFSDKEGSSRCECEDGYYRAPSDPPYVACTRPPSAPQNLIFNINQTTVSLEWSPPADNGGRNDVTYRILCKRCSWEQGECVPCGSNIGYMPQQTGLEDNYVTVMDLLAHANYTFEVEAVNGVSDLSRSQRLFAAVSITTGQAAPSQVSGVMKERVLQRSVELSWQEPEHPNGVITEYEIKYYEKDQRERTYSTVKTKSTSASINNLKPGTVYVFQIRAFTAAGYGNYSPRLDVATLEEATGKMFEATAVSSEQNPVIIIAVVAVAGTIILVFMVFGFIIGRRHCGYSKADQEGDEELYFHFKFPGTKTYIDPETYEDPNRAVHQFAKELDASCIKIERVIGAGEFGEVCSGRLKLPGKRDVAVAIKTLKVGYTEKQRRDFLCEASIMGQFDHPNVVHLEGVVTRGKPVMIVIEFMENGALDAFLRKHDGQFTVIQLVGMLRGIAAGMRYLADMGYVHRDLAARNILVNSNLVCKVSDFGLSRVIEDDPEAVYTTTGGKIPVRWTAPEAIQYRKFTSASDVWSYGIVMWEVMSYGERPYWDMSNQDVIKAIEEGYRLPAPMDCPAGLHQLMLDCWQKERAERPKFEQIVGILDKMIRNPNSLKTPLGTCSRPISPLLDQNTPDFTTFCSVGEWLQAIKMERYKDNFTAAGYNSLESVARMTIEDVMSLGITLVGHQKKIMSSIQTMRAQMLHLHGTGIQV
Sequence of Ephrin type-A receptor 4 (Homo sapiens) (P54764 whole entry): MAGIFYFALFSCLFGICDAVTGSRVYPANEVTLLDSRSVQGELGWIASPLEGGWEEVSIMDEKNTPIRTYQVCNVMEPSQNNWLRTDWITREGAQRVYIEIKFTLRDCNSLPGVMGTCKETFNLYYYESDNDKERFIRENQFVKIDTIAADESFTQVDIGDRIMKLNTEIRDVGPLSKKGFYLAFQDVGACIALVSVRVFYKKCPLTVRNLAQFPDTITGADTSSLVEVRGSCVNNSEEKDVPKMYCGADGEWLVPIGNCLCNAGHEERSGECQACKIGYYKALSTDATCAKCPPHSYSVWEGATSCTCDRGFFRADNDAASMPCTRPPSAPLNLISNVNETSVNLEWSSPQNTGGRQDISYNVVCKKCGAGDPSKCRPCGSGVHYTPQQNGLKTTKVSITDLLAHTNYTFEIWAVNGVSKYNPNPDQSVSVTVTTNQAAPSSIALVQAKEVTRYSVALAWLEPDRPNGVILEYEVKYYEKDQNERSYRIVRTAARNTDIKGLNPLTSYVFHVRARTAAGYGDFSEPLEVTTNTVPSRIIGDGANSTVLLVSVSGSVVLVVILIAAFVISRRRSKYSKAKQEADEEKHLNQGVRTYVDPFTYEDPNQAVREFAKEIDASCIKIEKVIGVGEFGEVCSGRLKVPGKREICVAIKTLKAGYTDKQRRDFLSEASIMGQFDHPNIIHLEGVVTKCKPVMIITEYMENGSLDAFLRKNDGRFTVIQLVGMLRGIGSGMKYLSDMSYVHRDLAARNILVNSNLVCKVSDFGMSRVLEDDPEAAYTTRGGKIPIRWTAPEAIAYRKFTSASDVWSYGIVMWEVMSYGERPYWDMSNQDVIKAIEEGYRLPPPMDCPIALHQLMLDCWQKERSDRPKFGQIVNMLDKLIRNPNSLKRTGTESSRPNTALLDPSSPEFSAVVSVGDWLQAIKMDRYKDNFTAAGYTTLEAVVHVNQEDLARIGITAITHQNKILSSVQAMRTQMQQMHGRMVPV

On to `C[S+]([O-])c1ccc(-c2nc(-c3ccc(F)cc3)c(-c3ccncc3)[nH]2)cc1` (stereo not given), for which the residual activity in test [1] is 86%; in [2], 110%; in test [3], 80%; in test [4] it was 96%; in test [5], 48%; in test [6], 102%. Also, the residual activity in test [7] came to 65%; in test [8] it was 91%; in test [9], 43%; in test [10], 106%.
